In PubChem BioAssay AID1861 (The Scripps Research Institute Molecular Screening Center, 2009):
Screen size: about 290,000 compounds; about 3,100 (1.1%) were called active. Rule as the data show it: active = inhibition above about 16% (passing the limit was not always enough); inactive = the rest. Only a selection was taken, and actives are over-represented in it overall.

Target: Neuropeptides B/W receptor type 1 (Homo sapiens) (UniProt P48145)
Experiment: blockers of human neuropeptide B/W receptor 1 – cell-based, fluorescence, single concentration, primary screen (AID 1861);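 also: cells stimulated with the agonist NPW; 0% = agonist with vehicle and 100% = vehicle without agonist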
Settings: GPR7-expressing cells, fluorescence antagonist assay; at 4.4 µM; stronger effect = higher value

Neuropeptides B/W receptor type 1 (Homo sapiens), sequence (P48145 whole entry, looked up): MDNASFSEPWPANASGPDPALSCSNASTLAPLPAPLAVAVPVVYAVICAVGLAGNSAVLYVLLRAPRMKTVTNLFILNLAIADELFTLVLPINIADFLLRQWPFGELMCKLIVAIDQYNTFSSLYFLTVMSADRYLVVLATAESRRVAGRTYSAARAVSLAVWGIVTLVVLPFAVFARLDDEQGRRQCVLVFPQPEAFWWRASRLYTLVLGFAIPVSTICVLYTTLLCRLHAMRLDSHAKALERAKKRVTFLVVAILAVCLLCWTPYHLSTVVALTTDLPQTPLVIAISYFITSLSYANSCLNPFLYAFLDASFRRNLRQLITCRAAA

Compound	inhibition
Cc1cc(N/N=C\c2ccc(Br)cc2)nc(-n2nc(C)cc2C)n1	-2.3% (inactive)
Cc1cc(OC(C)C(=O)NC2CC(C)(C)NC(C)(C)C2)c2c(C)cc(=O)oc2c1 (stereo unspecified)	27.1% (active)
OC(CNCC1CCCO1)Cn1c2ccc(Br)cc2c2cc(Br)ccc21 (stereo unspecified)	25.7% (active)
O=C(NCc1ccco1)C(c1ccncc1)N(C(=O)Cn1nnc2ccccc21)c1ccccc1 (stereo unspecified)	-15.7% (inactive)
CCOC(=O)N1CCN(S(=O)(=O)c2ccc(OC)cc2)CC1	-0.89% (inactive)
Cc1cccc(N(C(=O)c2csnn2)C(C(=O)NCc2ccccc2)c2ccncc2)c1 (stereo unspecified)	-21.8% (inactive)
CC1CCN(S(=O)(=O)c2ccc(S(=O)(=O)NCc3ccco3)cc2)CC1	19.6% (active)
O=C(NC1CCCCC1)C1c2ccccc2C(=O)N1Cc1ccco1 (stereo unspecified)	-11.8% (inactive)
O=C(CN1C(=O)/C(=C\c2ccc(C(F)(F)F)cc2)Sc2ccccc21)NCc1ccco1	5.13% (inactive)
COc1cc(NC(=O)c2ccccc2NS(=O)(=O)c2ccc(Cl)s2)cc(OC)c1	26.7% (active)
O=C(CCc1ccccc1)Nc1ccc(NC(=O)C2CCCCC2)nc1	14% (inactive)
COc1ccc([N+](=O)[O-])cc1N(CC(O)Cn1nnc2ccccc21)S(=O)(=O)c1ccc(C)cc1 (stereo unspecified)	-11.4% (inactive)
c1ccc(C2CNCc3c2ccc2ccccc32)cc1 (stereo unspecified)	38.9% (active)
Cc1ccc(C)c(C(=O)N2CCC(n3nccc3NC(=O)C3CC3)CC2)c1	-10.3% (inactive)
Nc1nnc(SCC(=O)Nc2ccc3nc(SCC(=O)Nc4ccccc4)sc3c2)s1	30.6% (active)
CCCCCc1ccc(-c2cn(Cc3ccc4ccccc4c3)nn2)cc1	2.3% (inactive)
O=C(Nc1ccccc1F)c1ccc2c(c1)OCO2	30.2% (active)
CCC(C)c1ccccc1NC(=O)CN(C)CC(=O)Nc1ccccc1SC (stereo unspecified)	31.4% (active)
N#CCOc1ccc(C2=NO[C@@H]3[C@@H]4C[C@@H]([C@H]5C(=O)N(c6ccc7c(c6)OCO7)C(=O)[C@@H]45)[C@H]23)cc1	4.89% (inactive)
O=C(NCC(=O)N(c1ccccc1)C(C(=O)NCC1CCCO1)c1ccccc1)c1cccs1 (stereo unspecified)	-0.97% (inactive)
O=C(NCCCN1CCOCC1)c1cc(-c2ccccc2F)no1	-6.4% (inactive)

Compound	inhibition
O=C(c1ccc(S(=O)(=O)N2CCCC2)cc1)N1CCN(c2ccccc2F)CC1	-4.62% (inactive)
O=C(NCCN1CCOCC1)c1ccc(/C=C2\Sc3ccccc3N(Cc3ccc(F)cc3)C2=O)cc1	4.73% (inactive)
Cc1ccc(CN2CCN(Cc3cn(C)nc3-c3ccccc3)CC2CCO)o1 (stereo unspecified)	-17.8% (inactive)
O=C(Cc1nn[nH]n1)NCCC1=CCCCC1	-14.2% (inactive)
O=C(Nc1ccc2c(c1)OCO2)C1CC(c2c(F)cccc2Cl)=NO1 (stereo unspecified)	29% (active)
CN(c1ccc(C(=O)NCCC2=CCCCC2)cc1)S(C)(=O)=O	10.7% (inactive)
CN1CCN(c2ccccc2NC(=O)COc2ccc(C3CCCCC3)cc2)CC1	-0.24% (inactive)
Brc1ccccc1CN1CCC(Cc2ccccc2)CC1	-13.6% (inactive)
O=c1oc2ccccc2c(CNc2ccccc2)c1[N+](=O)[O-]	6.62% (inactive)
O=C(/C=C/c1cccs1)c1cc(Cl)ccc1OC(=O)N1CCOCC1	-2.52% (inactive)
O=C(NC1CCCC1)C(c1ccco1)N(C(=O)c1csnn1)c1ccccc1 (stereo unspecified)	-7.05% (inactive)
CN(C)/C=N/c1cc(=O)n(C)c(=O)n1CC1CC1	-1.62% (inactive)
Cc1c(C(=O)O)nnn1-c1nonc1N	-7.01% (inactive)
COc1ccc(Nc2cc(Cl)ccc2C(=O)O)cn1	-11.5% (inactive)
CSc1nc2ccc(NC(=O)c3c(F)cccc3F)cc2s1	-5.74% (inactive)
COCCNC(=O)c1ccc2c(c1)ncn2-c1ccc(C)c(Cl)c1	0.48% (inactive)
Cc1cccc(NC(=O)CSc2nnc(-c3ccco3)o2)c1	2.82% (inactive)
Cc1ccc(NS(=O)(=O)c2ccc(-c3ccc(=O)[nH]n3)o2)c(C)c1	-0.17% (inactive)
O=C(Nc1nc(-c2ccc3c(c2)OCO3)cs1)c1ccncc1	31.8% (active)
COc1ccc(CNC(=O)COc2cccnc2[N+](=O)[O-])cc1	5.06% (inactive)
CC(=O)Nc1ccc(S(=O)(=O)NCC2CCC(C(=O)NCCc3ccccc3)CC2)cc1 (stereo unspecified)	-13.4% (inactive)

Compound	inhibition
COc1ccc(NC(=O)C2C3CCC(O3)C2C(=O)O)cc1OC (stereo unspecified)	-10.2% (inactive)
COc1ccc(CC(=O)Nc2cc(S(=O)(=O)N3CCCCC3)ccc2N2CCN(C)CC2)cc1	19.6% (active)
Cc1ccc(S(=O)(=O)N2CCC(C(=O)N[C@@H](C)C(=O)NCc3ccco3)CC2)cc1	2.63% (inactive)
Cc1ccc(N2C(=O)C3C4C=CC(CC4)C3C2=O)cc1Cl (stereo unspecified)	-5.89% (inactive)
CC(C(=O)N1CCN(c2ccccc2F)CC1)c1ccc([N+](=O)[O-])cc1 (stereo unspecified)	35.6% (active)
CCn1c(C)cc(=O)cc1-c1ccc(Cl)cc1	12.6% (inactive)
C=C(C)C(=O)Nc1cccc(C(C)=O)c1	-8.07% (inactive)
S=C(NCCCc1ccccc1)Nc1ccc(Br)cc1	-16.1% (inactive)
Cc1ccc(S(=O)(=O)NCC2CCC(C(=O)N3CCOCC3)CC2)cc1 (stereo unspecified)	-4.78% (inactive)
Cc1cc2c(cc1C)N(Cc1ccccc1)C1=NCCCN12	23.7% (active)
Cc1ccc(N2CCN(c3ccc([N+](=O)[O-])cn3)CC2)c(C)c1	15.6% (inactive)
CC(=O)N(CCCN(C)C)c1nc2ccc(C)cc2s1	-10.8% (inactive)
O=C(NCc1ccc2c(c1)OCO2)C(=O)NCC1OCCN1S(=O)(=O)c1ccc(F)cc1 (stereo unspecified)	-11.7% (inactive)
NC(=O)C1CCN(C(=O)/C(=C/c2ccco2)NC(=O)c2ccccc2)CC1	-7.3% (inactive)
CCOC(=O)C1CCN(C(=O)CN2C(=O)c3cccnc3Oc3ccc(C)cc32)CC1	-8.59% (inactive)
Cc1ccc(N(Cc2ccccc2O)C(=O)c2ccccc2F)cc1	-15.3% (inactive)
Cc1cccc(C2C3=C(CCCC3=O)N=C3c4ccccc4C(=O)C32)c1 (stereo unspecified)	-14.3% (inactive)
Clc1ccc(C[n+]2cc(-c3ccccc3)n3c2CCC3)cc1	-5.39% (inactive)
CN(c1cccc(NC(=O)Nc2ccc(Cl)cc2)c1)S(C)(=O)=O	35.6% (active)
